# According to PubChem BioAssay AID588477 (NMMLSC, 2011):
# Unmarked numbers belong to inactive results. Active and inactive are the calls of the source.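 The calls were made as follows: active = valid curve fit with half-effect dose at most 10 µM and total binding change across doses of 30 points or more; inactive = the rest.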
# Tested on: Rac wt
# Assay: small GTPase nucleotide-binding inhibition, multiplex panel – biochemical, round 1 SAR, Mg buffer, multiplex flow cytometry, selectivity assay for Cdc42 probe extension project, SAR follow-up (AID 588477)
# Conditions: GST-GTPase beads, Bodipy-GTP binding; series mostly up to 100 µM; percent response (remaining binding): at the top concentration
Structure (SMILES),percent response (remaining binding) [%],outcome
NS(=O)(=O)c1ccc(N2N=C(c3ccccc3)CC2c2ccccc2)cc1 (stereo not drawn),94.6,–
O=C(C#Cc1ccccc1)c1cccc([N+](=O)[O-])c1,–,inactive
COc1ccc(C2CC(c3ccccc3)=NN2c2ccc(S(N)(=O)=O)cc2)cc1 (stereo not drawn),91.3,–
